# Experimental data from PubChem BioAssay.
# Active and inactive are the calls of the source.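 The calls were made as follows: active = visually confirmed hit in the image check and inhibition above 20%; inconclusive = visually confirmed hit but inhibition not above 20%; inactive = no visual hit in the image check.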
# Assay: inhibitors of E-selectin induction by TNFa, primary screen, imaging, HUVEC, immunofluorescence, MLSMR starter and 10KST1 sets (AID 487);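 as to inhibition: signal is fraction of cell area covered by stained E-selectin grains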;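 as to nuclei count: 100% = median nuclei count of all wells on the same plate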
# Settings: HUVEC TNFalpha-induced E-selectin immunofluorescence imaging, at 2 µM; inhibition: stronger effect = higher value; nuclei count: measured here: cell number, toxicity
Compound,inhibition,nuclei count [%]
COc1ccc2c(c1)C(=O)N(c1ccccc1OC)C(=O)C2,-22% (inactive),110
CCC(C)(C)n1nnnc1C(c1cc2cc(OC)ccc2[nH]c1=O)N1CCc2ccccc21 (stereo not drawn),-14.8% (inactive),116
Cc1cc(C)cc(-n2nnc(C(=O)NCc3ccc4c(c3)OCO4)c2N)c1,-17.7% (inactive),108
c1ccc(-c2cc(N3CCCCC3)ncn2)cc1,-109% (inactive),112
Cn1c(=O)[nH]c(=O)c2c1nc(N1CCNCC1)n2CCOc1ccccc1,-91.3% (inactive),124
O=c1c[n+]([O-])c2ccccc2n1OCc1c(F)cccc1F,-236% (inactive),110
CCC(C)(C(=O)NC1CCCC1)N(C(=O)c1cnccn1)c1c(C)n(C)n(-c2ccccc2)c1=O (stereo not drawn),15.6% (inactive),89.6
COCCOC(=O)c1[nH]c2c(c1C)C(=O)CC(c1ccco1)C2 (stereo not drawn),-169% (inactive),95.8
O=C(O)c1ccccc1S(=O)(=O)NCC(O)COc1ccc(Br)cc1 (stereo not drawn),31.4% (inactive),81.4
COc1cc(C)c(N)cc1C(C)C,-41.7% (inactive),110
Cc1ccc(-c2cc3nc4c(c(=O)n3[nH]2)CCCC4)cc1,-69.9% (inactive),119
CCCN1CCN(CCCNC(=O)Cn2ncc3c4ccccc4n(C)c3c2=O)CC1,-61.4% (inactive),110
Cc1nn(-c2ccc(F)cc2)c2c1cc(C#N)c1nc3ccccc3n12,2.3% (inactive),102
C=CCOC(=O)C1=C(C)OC(N)=C(C#N)C1c1ccc2c(c1)OCO2 (stereo not drawn),9.6% (inactive),136
